Results filed as inconclusive are left out. Entries that show only a call come without a potency. Some structures have more than one record in an assay (separate samples or runs), and their calls can disagree. The source made the active and inactive calls. Calls follow the shape of the dose curve; as a rule, active = well fitted curve in the direction sought with a large enough effect; inconclusive = small, poorly fitted or top-dose-only effect, or another doubt; inactive = no such curve, though single readings can be large; an effect the other way counts as inactive or inconclusive.
Tests used:
[1] = biological target: Glutathione peroxidase 1 (Homo sapiens) (UniProt P07203); assay: Primary qHTS Assay for Inhibitors of Recombinant Selenoprotein Glutathione Peroxidase 1 (GPX1) (AID 1845191); also: nearly all actives have a fitted effect of over 65% in size
Outline: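 Recombinant GPX1 (10 nM final) was preincubated with compound for 30 min at room temperature, then reacted with 1 mM GSH, 0.5 mM CHP, 0.5 mM NADPH and 100 nM glutathione reductase; NADPH fluorescence (340/450 nm) was read at 0 and 15 min.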

[2] = biological target: Phospholipid hydroperoxide glutathione peroxidase GPX4 (Homo sapiens) (UniProt P36969); assay: Primary qHTS Assay for Inhibitors of Recombinant Selenoprotein Glutathione Peroxidase 4 (GPX4) (AID 1845192); also: nearly all actives have a fitted effect of over 65% in size; also: potency is read from the fitted curve at half-maximal effect
Outline: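 GR-coupled readout: 100 nM GR, 1 mM GSH, 0.5 mM NADPH; NADPH fluorescence (ex 340/em 450 nm) read at t=0 and after 15 min RT. GPX4 200 nM, preincubated 30 min with compound; substrate 0.5 mM CHP.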

[3] = biological target: Luciferin 4-monooxygenase (Photinus pyralis) (UniProt P08659); assay: Primary firefly luciferase (FLuc) qHTS assay for identification of artifact compounds. (AID 1845220); also: nearly all actives have a fitted effect of over 60% in size
Outline: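 Reaction readout was CCD-imaged luminescence, taken 5 min after adding 10 nM purified firefly enzyme to compound-treated wells holding 10 uM luciferin and ATP in pH 7.6 buffer.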

[4] = Primary fluorescence-based thiol-reactive (MSTI) qHTS assay for identification of artifact compounds. (AID 1845221);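 also: series mostly up to about 54 µM; thiol-reactive compounds lower the probe fluorescence signal; nearly all actives have a fitted effect of over 65% in size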
Outline: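 A multi-concentration qHTS design tested compounds against 4 uM MSTI, pH 7.4 phosphate-buffered saline. Plates were protected from light for 1 h at room temperature before imaging fluorescence.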

Sequence of Phospholipid hydroperoxide glutathione peroxidase GPX4 (Homo sapiens) (P36969 whole entry, looked up): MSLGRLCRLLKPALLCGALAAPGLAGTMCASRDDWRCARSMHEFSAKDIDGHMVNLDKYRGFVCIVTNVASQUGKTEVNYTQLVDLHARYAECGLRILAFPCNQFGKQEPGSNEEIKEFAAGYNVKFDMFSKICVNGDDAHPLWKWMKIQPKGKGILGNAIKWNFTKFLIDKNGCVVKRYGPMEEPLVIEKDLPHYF
Sequence of Glutathione peroxidase 1 (Homo sapiens) (P07203 whole entry, looked up): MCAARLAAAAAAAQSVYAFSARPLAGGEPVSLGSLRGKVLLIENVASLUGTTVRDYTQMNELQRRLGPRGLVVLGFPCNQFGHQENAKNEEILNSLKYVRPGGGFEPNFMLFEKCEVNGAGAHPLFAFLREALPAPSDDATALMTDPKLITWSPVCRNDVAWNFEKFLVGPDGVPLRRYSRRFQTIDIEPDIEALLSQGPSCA

Structure (SMILES): CCc1ccc(CCOc2ccc(CC3SC(=O)NC3=O)cc2)nc1 (stereo unspecified)
- Potency [1]: inactive
- Potency [2]: inactive

Structure (SMILES): COc1ccc(COc2cc3oc(=O)c4cc(C(C)O)ccc4c3cc2OC)cc1 (stereo unspecified)
- Potency [1]: inactive
- Potency [2]: inactive

Structure (SMILES): NC(=O)c1ccc(-c2nc(-c3ccc4c(c3)OCO4)c(-c3ccccn3)[nH]2)cc1
- Potency [1]: inactive
- Potency [2]: inactive

Structure (SMILES): Cc1ccc(NC(=O)c2cccc(C(C)(C)C#N)c2)cc1Nc1ccc2ncn(C)c(=O)c2c1
- Potency [1]: inactive
- Potency [2]: inactive

Structure (SMILES): O=C1[C@H](Cc2ccc(O)cc2)N2C(=O)CCN(C(=O)NCc3ccccc3)[C@H]2CN1Cc1cccc2ccccc12
- Potency [1]: inactive
- Potency [2]: inactive

Structure (SMILES): C[C@]1(c2nc3c(C(N)=O)cccc3[nH]2)CCCN1
- Potency [1]: inactive
- Potency [2]: inactive

Structure (SMILES): C/C(=C\C(=O)Nc1ccccc1C(=O)O)c1ccc2ccccc2c1
- Potency [1]: inactive
- Potency [2]: 18 µM (active)

Structure (SMILES): CCC(=O)N[C@H]1CC[C@H](C(=O)N(C)c2ccc(-c3nc4ccccc4o3)cc2)C1
- Potency [1]: inactive
- Potency [2]: inactive

Structure (SMILES): Cc1ccc(-n2nc(C(C)(C)C)cc2NC(=O)Nc2ccc(OCCN3CCOCC3)c3ccccc23)cc1
- Potency [1]: inactive
- Potency [2]: inactive

Structure (SMILES): Fc1ccc(Cl)cc1-c1nc(Nc2ccncc2)c2nccnc2n1
- Potency [1]: inactive
- Potency [2]: inactive

Structure (SMILES): Cc1cc2c(F)c(Oc3ncnn4cc(OC[C@@H](C)O)c(C)c34)ccc2[nH]1
- Potency [1]: inactive
- Potency [2]: inactive

Structure (SMILES): Cc1cc(-c2ccc(CC(=O)Nc3ccc(-c4cccnc4)cc3)cc2)ccn1
- Potency [1]: inactive
- Potency [2]: inactive

Structure (SMILES): CC(=O)NC(C)c1ccc(Oc2ccc(OC(C)C)cc2)cc1 (stereo unspecified)
- Potency [1]: inactive
- Potency [2]: inactive

Structure (SMILES): CCC(C)(C)C(=O)O[C@H]1C[C@@H](C)C=C2C=C[C@H](C)[C@H](CC[C@@H]3C[C@@H](O)CC(=O)O3)[C@H]21
- Potency [1]: inactive
- Potency [2]: inactive

Structure (SMILES): CCN(c1ccccc1)c1cc(NC)[n+](C)c(C)n1
- Potency [1]: inactive
- Potency [2]: inactive

Structure (SMILES): CN[C@@H](C)C(=O)N[C@H]1CCCC[C@H]2CC[C@@H](C(=O)N[C@@H](c3ccccc3)c3cn(CCCCc4ccc(CCCCn5cc([C@@H](NC(=O)[C@@H]6CC[C@@H]7CCCC[C@H](NC(=O)[C@H](C)NC)C(=O)N76)c6ccccc6)nn5)cc4)nn3)N2C1=O
- Potency [1]: inactive
- Potency [2]: inactive

Structure (SMILES): Cc1c(C)c2c(c(C)c1O)CCC(C)(COc1ccc(CC3SC(=O)NC3=O)cc1)O2 (stereo unspecified)
- Potency [1]: inactive
- Potency [2]: inactive

Structure (SMILES): NC(=O)c1ccc(-c2nc(-c3ccc4c(c3)OCCO4)c(-c3ccccn3)[nH]2)cc1
- Potency [1]: inactive
- Potency [2]: inactive

Structure (SMILES): NC(=O)C1CCCc2c1[nH]c1ccc(Cl)cc21 (stereo unspecified)
- Potency [1]: inactive
- Potency [2]: inactive

Structure (SMILES): CCCn1c(=O)c2[nH]c(C34CC5CC3C[C@@H](C5)C4)nc2n(CCC)c1=O
- Potency [1]: inactive
- Potency [2]: inactive

Structure (SMILES): CNC(=O)c1ccc(N2C(=S)N(c3ccc(C#N)c(C(F)(F)F)c3)C(=O)C2(C)C)cc1F
- Potency [1]: inactive
- Potency [2]: inactive

Structure (SMILES): Nc1cccc(S(=O)(=O)N2CCCN(S(=O)(=O)c3ccc4c(c3)OCCO4)CC2)c1
- Potency [1]: inactive
- Potency [2]: inactive

Structure (SMILES): O=c1ncn2nc(Sc3ccc(F)cc3F)ccc2c1-c1c(Cl)cccc1Cl
- Potency [1]: inactive
- Potency [2]: inactive

Structure (SMILES): CCN(CC)CCCC(C)Nc1nc(C)cc(Nc2ccc3nc(C)cc(N)c3c2)n1 (stereo unspecified)
- Potency [1]: inactive
- Potency [2]: inactive

Structure (SMILES): OCCC#Cc1nc(-c2ccc(F)cc2)c(-c2ccncc2)n1CCCc1ccccc1
- Potency [1]: inactive
- Potency [2]: inactive

Structure (SMILES): Nc1ncnc2nc(-c3ccc(N4CCOCC4)nc3)cc(-c3cccc(Br)c3)c12
- Potency [1]: inactive
- Potency [2]: inactive

Structure (SMILES): CN([C@@H](Cc1ccc(OS(=O)(=O)c2cccc3cnccc23)cc1)C(=O)N1CCN(c2ccccc2)CC1)S(=O)(=O)c1cccc2cnccc12
- Potency [1]: inactive
- Potency [2]: inactive

Structure (SMILES): CCCc1nc2c(C)cc(-c3nc4ccccc4n3C)cc2n1Cc1ccc(-c2ccccc2C(=O)O)cc1
- Potency [1]: inactive
- Potency [2]: inactive

Structure (SMILES): NC(=O)c1ccc(I)c([N+](=O)[O-])c1
- Potency [1]: inactive
- Potency [2]: inactive

Structure (SMILES): Cc1cc2c(C(C)C)c(O)c(O)c(C=O)c2c(O)c1-c1c(C)cc2c(C(C)C)c(O)c(O)c(C=O)c2c1O
- Potency [1]: inactive
- Potency [2]: 10.1 µM (active) and inactive

Structure (SMILES): CCn1c(-c2nonc2N)nc2c(C#CC(C)(C)O)ncc(OC[C@H]3CCCNC3)c21
- Potency [1]: inactive
- Potency [2]: inactive

Structure (SMILES): CC(c1cc2ccccc2s1)N(O)C(N)=O (stereo unspecified)
- Potency [1]: inactive
- Potency [2]: inactive

Structure (SMILES): COc1cc2nccc(Oc3ccc(NC(=O)NC4CC4)c(Cl)c3)c2cc1C(N)=O
- Potency [1]: inactive
- Potency [2]: inactive
- Potency [3]: inactive
- Potency [4]: inactive

Structure (SMILES): O=C(O)[C@@H](c1ccc(OCc2ccc3ccccc3n2)cc1)C1CCCC1
- Potency [1]: inactive
- Potency [2]: inactive

Structure (SMILES): CCCCNc1cc(C(=O)O)cc(S(N)(=O)=O)c1Oc1ccccc1
- Potency [1]: inactive
- Potency [2]: inactive

Structure (SMILES): COCCNCCCn1c(C(=O)CF)c(-c2ccc(C)cc2)c2c(N)ncnc21
- Potency [1]: inactive
- Potency [2]: inactive

Structure (SMILES): O=C(NOC[C@H](O)CO)c1ccc(F)c(F)c1Nc1ccc(I)cc1F
- Potency [1]: inactive
- Potency [2]: inactive
- Potency [3]: inactive
- Potency [4]: inactive

Structure (SMILES): CC1(C)Cc2c(-c3ccccc3)c(-c3ccc(Cl)cc3)c(CC(=O)O)n2C1
- Potency [1]: inactive
- Potency [2]: inactive
- Potency [3]: inactive
- Potency [4]: inactive

Structure (SMILES): C[C@H](NC(=O)Cc1cc(F)cc(F)c1)C(=O)N[C@@H]1C(=O)N(C)c2ccccc2-c2ccccc21
- Potency [1]: inactive
- Potency [2]: inactive
- Potency [3]: inactive
- Potency [4]: inactive

Structure (SMILES): Cc1cnc(Nc2ccc(OCCN3CCCC3)cc2)nc1Nc1cccc(S(=O)(=O)NC(C)(C)C)c1
- Potency [1]: inactive
- Potency [2]: inactive
- Potency [3]: inactive

Structure (SMILES): CCc1cc(Nc2nccc(-c3c(-c4ccc(OC)c(C(=O)Nc5c(F)cccc5F)c4)nc4ccccn34)n2)c(OC)cc1N1CCC(N2CCN(S(C)(=O)=O)CC2)CC1
- Potency [1]: inactive
- Potency [2]: inactive
- Potency [3]: inactive

Structure (SMILES): COc1cc(Nc2ncc3c(n2)-c2ccc(Cl)cc2C(c2c(F)cccc2OC)=NC3)ccc1C(=O)O
- Potency [1]: inactive
- Potency [2]: inactive
- Potency [3]: inactive
- Potency [4]: inactive

Reference: PubChem BioAssay (NCATS)
